Assay results reported in the supplement of paper PMC11732987, “Enantioselective OTUD7B fragment discovery through chemoproteomics screening and high-throughput optimisation” (Communications Chemistry, 2025).

Assays:
Test in all cases: log2 ratio of Biotin-Ahx-Ub-VS probe labelling (fragment/DMSO); higher = less target engagement (more negative = stronger competition), active = hit call of the paper (q ≤ 0.05, log2 ratio ≤ -1)
Conditions in all cases: compound concentration: 200 uM; treatment time: 3 h
[1] = biological target: T1, USP42 (UniProt Q9H9J4)
T1 sequence (whole entry): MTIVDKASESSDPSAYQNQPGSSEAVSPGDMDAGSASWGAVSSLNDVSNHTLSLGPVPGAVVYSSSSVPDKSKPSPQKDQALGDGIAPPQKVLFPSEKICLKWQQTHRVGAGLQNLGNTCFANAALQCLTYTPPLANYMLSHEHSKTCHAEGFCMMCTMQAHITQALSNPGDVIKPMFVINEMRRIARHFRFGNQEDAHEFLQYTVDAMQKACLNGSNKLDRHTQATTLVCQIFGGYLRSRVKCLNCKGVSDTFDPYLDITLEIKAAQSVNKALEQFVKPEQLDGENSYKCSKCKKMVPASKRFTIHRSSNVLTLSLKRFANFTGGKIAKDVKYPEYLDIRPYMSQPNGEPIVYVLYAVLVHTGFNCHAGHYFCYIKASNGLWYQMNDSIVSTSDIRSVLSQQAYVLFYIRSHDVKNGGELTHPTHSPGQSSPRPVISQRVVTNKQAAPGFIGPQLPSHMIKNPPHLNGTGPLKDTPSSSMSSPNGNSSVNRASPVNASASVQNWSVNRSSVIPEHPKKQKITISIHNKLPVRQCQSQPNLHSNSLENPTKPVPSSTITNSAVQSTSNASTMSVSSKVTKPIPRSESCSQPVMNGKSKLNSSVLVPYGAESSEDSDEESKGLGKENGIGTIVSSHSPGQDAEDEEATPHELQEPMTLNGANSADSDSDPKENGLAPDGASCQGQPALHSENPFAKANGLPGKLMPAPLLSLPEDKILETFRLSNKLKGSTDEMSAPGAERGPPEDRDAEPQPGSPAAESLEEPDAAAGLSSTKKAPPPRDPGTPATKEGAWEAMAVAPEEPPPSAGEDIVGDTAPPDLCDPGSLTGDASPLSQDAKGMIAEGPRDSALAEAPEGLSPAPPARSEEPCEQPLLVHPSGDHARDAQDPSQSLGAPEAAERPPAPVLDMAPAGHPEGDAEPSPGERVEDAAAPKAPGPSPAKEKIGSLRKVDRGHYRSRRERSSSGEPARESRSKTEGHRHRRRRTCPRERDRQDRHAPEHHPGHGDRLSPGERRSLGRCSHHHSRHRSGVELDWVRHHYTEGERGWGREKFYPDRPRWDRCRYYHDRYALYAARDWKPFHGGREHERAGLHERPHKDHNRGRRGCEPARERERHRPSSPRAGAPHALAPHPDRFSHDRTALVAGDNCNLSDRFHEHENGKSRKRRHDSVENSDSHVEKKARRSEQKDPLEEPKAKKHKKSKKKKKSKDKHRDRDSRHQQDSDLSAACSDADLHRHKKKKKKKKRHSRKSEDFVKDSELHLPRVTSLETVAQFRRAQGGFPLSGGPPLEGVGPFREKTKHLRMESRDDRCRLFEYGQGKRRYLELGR
Summary of the method: (§1)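 Each value is an average log2 ratio of fragment to vehicle, tested by unpaired t-test. The underlying Spectronaut label-free quantities were global-median-normalised, and only proteins with ≥2 unique peptides were included. Triplicate HEK293T lysate samples (495 µg) were exposed to fragment at 200 µM or vehicle for 3 h, then to Biotin-Ahx-Ub-VS at 0.5 µM final for 1 h, before NeutrAvidin enrichment of labelled DUBs, LysC and trypsin digestion, and diaPASEF LC-MS/MS.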

[2] = biological target: USP46 (UniProt P62068)
USP46, sequence (P62068 whole entry): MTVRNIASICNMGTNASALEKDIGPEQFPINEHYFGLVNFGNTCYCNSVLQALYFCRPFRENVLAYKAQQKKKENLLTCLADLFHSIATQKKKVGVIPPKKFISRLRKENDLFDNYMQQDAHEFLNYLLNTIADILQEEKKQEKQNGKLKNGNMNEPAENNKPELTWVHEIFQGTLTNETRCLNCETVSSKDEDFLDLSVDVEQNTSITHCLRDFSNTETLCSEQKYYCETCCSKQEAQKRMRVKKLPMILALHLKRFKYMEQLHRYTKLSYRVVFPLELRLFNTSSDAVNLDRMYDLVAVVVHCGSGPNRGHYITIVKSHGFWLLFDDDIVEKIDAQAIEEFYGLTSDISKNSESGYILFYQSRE
Summary of the method: as §1

[3] = biological target: T2, USP47 (UniProt Q96K76)
T2 sequence (whole entry): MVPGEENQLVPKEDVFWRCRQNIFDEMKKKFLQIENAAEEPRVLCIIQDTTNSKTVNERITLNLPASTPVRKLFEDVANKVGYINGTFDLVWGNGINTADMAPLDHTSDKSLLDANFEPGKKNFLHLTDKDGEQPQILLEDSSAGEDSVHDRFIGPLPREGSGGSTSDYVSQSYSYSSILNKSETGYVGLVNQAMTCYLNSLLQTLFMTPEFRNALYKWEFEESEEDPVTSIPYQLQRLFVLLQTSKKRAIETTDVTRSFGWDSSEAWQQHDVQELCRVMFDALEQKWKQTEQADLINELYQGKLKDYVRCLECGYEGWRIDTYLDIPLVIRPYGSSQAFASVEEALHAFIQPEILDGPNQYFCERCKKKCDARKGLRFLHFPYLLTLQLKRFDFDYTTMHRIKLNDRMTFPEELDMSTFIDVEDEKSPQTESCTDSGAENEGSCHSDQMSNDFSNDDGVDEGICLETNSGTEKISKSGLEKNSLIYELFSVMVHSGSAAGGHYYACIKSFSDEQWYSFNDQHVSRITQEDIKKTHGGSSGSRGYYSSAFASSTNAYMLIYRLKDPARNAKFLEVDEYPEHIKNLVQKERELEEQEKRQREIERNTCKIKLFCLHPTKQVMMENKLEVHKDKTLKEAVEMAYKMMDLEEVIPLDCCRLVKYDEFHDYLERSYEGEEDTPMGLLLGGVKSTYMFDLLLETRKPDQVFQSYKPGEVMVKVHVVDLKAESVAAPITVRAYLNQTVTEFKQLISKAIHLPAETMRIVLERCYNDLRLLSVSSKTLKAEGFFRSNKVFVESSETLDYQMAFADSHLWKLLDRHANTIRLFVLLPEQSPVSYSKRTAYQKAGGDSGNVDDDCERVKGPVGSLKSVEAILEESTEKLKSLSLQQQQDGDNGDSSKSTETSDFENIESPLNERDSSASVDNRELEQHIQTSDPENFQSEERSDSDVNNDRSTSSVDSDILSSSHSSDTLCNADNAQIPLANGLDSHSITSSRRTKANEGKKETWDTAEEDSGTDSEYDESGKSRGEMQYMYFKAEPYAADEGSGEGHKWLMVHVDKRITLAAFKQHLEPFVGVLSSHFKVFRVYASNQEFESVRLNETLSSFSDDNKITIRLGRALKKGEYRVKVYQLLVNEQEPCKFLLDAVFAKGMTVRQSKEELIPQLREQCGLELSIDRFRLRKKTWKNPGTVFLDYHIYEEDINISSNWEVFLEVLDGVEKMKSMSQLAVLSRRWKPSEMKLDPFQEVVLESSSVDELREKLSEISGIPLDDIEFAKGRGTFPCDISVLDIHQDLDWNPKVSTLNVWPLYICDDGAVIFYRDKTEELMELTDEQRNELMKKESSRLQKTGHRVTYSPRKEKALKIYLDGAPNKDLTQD
Summary of the method: as §1

[4] = biological target: T3, USP48 (UniProt Q86UV5)
T3 sequence (whole entry): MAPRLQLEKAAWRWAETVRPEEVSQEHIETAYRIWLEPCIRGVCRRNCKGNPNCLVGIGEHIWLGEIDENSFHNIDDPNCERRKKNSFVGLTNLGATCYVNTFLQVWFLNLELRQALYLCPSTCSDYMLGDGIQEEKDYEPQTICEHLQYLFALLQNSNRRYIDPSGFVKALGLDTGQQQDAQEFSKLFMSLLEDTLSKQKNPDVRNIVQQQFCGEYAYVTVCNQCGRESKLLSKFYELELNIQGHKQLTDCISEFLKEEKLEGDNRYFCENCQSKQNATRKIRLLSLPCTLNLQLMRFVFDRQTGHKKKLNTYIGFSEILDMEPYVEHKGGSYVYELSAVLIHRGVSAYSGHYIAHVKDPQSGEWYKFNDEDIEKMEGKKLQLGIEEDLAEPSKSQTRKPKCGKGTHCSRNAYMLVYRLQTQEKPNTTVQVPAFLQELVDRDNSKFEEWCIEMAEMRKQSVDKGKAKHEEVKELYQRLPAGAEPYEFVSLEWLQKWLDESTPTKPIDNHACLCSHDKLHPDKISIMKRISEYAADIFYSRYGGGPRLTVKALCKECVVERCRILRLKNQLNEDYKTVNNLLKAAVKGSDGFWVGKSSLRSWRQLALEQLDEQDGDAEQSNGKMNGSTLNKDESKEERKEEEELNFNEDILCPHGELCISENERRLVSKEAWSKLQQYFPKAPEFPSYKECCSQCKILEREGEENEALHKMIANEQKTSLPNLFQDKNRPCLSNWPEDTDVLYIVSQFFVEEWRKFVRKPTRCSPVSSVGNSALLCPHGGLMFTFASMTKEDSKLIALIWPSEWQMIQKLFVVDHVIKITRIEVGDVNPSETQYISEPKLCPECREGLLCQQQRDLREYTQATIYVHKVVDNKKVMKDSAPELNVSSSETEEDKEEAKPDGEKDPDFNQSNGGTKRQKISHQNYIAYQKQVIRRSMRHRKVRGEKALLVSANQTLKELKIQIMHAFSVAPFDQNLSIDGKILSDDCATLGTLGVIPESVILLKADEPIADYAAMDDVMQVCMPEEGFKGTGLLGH
Summary of the method: as §1

[5] = biological target: T4, USP5 (UniProt P45974)
T4 sequence (whole entry): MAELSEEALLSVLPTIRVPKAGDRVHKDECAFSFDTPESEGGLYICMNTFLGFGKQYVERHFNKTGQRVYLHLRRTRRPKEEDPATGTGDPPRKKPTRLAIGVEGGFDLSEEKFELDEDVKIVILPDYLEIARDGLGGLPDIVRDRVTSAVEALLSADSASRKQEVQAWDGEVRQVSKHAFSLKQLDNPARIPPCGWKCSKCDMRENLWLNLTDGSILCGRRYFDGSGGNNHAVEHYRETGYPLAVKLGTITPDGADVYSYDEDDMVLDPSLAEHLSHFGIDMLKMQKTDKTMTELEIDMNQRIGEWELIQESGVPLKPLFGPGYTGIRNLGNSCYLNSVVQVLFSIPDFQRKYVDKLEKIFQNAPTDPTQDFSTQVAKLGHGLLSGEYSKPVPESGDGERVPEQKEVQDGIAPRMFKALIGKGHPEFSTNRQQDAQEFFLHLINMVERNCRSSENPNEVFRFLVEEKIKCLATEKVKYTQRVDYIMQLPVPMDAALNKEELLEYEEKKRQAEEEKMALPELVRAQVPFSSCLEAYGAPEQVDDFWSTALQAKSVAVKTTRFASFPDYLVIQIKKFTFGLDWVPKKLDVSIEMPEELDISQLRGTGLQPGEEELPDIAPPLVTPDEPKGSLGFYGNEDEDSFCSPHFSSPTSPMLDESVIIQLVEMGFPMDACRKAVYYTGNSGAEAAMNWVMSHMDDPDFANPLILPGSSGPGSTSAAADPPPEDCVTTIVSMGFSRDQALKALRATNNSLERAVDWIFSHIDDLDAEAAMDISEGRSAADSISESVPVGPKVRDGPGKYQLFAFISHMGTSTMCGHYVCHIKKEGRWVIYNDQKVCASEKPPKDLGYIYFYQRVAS
Summary of the method: as §1

[6] = biological target: USP54 (UniProt Q70EL1)
USP54, sequence (Q70EL1 whole entry): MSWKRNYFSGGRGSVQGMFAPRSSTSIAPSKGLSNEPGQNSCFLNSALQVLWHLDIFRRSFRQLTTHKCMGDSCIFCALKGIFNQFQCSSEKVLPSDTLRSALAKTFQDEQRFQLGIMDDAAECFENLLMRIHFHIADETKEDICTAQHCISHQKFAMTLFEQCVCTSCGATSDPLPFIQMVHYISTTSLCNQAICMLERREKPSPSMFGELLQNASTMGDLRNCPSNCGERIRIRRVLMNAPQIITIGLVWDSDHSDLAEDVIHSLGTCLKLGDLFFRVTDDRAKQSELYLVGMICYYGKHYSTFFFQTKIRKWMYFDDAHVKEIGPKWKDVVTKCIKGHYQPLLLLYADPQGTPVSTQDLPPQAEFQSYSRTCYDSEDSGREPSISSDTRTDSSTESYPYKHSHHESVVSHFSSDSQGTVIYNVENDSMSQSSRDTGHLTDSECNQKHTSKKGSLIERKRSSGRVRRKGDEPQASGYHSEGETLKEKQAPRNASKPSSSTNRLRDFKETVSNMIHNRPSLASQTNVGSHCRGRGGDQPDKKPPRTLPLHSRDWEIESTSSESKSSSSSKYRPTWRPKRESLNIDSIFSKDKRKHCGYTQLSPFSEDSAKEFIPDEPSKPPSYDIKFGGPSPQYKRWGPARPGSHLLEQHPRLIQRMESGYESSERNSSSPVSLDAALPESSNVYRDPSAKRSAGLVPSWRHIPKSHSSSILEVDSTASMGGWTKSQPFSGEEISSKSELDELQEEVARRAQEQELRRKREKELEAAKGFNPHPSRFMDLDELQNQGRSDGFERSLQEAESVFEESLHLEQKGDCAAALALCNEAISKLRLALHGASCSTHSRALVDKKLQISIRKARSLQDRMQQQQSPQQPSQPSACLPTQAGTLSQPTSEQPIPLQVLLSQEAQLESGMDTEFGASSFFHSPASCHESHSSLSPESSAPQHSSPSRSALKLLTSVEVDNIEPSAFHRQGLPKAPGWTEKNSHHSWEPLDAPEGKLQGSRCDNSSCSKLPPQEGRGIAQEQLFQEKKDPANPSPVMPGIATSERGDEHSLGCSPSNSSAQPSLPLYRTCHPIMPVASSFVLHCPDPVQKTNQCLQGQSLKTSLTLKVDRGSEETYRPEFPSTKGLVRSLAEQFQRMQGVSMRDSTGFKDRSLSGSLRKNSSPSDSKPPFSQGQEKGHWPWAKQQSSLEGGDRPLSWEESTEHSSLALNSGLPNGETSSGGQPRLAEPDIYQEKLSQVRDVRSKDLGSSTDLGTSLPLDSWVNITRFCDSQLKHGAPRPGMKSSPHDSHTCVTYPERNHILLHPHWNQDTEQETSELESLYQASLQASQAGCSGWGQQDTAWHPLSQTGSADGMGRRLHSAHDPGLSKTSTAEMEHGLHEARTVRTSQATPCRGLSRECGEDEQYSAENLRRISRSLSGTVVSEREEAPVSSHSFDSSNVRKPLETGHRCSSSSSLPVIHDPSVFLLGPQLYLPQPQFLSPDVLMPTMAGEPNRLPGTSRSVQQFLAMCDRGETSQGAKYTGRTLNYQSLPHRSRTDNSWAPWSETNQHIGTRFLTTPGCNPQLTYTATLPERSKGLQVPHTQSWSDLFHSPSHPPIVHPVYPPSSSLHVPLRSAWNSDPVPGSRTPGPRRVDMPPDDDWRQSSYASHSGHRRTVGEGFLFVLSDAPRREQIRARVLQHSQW
Summary of the method: as §1

[7] = biological target: USP7 (UniProt Q93009)
USP7, sequence (Q93009 whole entry, looked up): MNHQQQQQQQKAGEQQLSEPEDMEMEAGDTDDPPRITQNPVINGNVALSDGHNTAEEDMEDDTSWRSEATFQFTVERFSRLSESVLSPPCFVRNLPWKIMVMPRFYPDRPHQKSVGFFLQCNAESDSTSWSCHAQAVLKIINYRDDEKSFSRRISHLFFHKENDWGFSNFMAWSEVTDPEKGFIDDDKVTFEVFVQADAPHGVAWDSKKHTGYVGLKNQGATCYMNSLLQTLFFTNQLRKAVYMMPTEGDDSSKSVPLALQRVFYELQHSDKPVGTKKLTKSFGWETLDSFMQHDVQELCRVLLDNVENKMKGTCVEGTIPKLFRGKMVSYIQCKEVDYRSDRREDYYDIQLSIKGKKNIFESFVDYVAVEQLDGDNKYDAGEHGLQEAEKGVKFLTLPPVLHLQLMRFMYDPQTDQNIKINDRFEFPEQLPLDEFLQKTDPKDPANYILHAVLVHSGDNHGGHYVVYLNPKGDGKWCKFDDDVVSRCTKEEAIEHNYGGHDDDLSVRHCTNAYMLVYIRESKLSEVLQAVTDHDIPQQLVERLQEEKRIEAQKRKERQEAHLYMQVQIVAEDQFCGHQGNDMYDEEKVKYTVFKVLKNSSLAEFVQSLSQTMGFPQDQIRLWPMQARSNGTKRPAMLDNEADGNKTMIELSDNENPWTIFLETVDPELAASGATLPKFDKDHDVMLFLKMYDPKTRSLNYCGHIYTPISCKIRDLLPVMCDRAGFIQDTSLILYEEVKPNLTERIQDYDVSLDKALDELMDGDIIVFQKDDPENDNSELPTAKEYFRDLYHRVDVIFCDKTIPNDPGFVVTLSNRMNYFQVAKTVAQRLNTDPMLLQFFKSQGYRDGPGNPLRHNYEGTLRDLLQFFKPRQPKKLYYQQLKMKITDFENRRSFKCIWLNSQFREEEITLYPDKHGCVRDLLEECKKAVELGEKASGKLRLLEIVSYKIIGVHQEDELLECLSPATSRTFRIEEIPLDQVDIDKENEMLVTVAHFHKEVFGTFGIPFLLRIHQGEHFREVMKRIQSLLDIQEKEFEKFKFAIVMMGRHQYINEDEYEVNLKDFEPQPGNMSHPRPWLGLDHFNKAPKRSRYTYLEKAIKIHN
Summary of the method: as §1

[8] = biological target: T5, USP8 (UniProt P40818)
T5 sequence (whole entry): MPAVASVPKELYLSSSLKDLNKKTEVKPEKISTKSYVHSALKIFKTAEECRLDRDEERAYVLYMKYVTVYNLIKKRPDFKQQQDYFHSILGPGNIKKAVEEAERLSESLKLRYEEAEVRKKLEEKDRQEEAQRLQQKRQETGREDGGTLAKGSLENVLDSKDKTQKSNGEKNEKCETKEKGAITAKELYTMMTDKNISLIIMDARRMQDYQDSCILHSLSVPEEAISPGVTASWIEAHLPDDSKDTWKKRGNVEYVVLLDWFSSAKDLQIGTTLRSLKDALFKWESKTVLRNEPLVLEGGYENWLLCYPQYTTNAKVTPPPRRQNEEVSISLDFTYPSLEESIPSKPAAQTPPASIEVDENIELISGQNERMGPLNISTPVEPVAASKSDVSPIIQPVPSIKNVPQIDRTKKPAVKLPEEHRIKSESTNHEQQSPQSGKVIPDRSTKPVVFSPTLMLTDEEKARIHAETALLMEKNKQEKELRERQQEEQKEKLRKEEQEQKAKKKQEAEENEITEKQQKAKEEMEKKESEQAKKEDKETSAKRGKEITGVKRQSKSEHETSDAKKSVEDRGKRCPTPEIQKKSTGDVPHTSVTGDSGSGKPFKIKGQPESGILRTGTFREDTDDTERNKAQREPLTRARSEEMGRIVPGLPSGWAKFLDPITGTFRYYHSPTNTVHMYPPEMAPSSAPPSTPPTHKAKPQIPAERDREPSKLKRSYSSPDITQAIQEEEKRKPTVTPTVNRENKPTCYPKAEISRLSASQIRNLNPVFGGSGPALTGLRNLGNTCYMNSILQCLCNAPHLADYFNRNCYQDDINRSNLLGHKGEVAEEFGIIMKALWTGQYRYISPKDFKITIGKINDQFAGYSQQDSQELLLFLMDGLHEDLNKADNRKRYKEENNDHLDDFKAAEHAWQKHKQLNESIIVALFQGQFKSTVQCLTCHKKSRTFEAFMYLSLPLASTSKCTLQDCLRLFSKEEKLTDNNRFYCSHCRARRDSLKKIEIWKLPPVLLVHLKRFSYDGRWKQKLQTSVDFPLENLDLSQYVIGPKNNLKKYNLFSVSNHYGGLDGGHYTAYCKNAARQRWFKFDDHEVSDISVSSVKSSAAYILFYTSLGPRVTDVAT
Summary of the method: as §1

[9] = biological target: USP9X (UniProt Q93008)
Summary of the method: as §1

[10] = biological target: UniProt O00487
UniProt O00487, sequence (O00487 whole entry): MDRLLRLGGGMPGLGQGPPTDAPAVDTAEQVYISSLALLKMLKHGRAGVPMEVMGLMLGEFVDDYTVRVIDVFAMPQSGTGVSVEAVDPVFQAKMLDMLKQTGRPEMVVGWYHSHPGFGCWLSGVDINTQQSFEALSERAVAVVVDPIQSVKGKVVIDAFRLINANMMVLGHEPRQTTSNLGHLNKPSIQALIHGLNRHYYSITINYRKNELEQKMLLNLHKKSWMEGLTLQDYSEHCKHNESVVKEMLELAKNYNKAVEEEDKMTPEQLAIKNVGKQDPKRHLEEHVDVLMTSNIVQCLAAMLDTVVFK
Summary of the method: as §1

Measured: log2 ratio of Biotin-Ahx-Ub-VS probe labelling

Cc1cccc(N(CCC#N)C(=O)CCl)c1C
inactive: [1] 0.0225 | [2] 0.0197 | [3] -0.354 | [4] -0.0383 | [5] 0.289 | [6] 0.431 | [7] -0.47 | [8] 0.0891 | [9] 0.0273 | [10] 0.0621
